Only some compounds are listed: those with a hit (about 11% of all), similar ones and a draw of the others.
HPGD inh: qHTS Assay for Inhibitors of HPGD (15-Hydroxyprostaglandin Dehydrogenase) | 15-hydroxyprostaglandin dehydrogenase [NAD(+)] (Homo sapiens), P15428 | purified HPGD, NADH fluorescence kinetic, PGE2 substrate | Potency, µM, inactives show at the top dose activity change, negative = inhibition, actives largely listed as inhibitors | 150,000 tested, 4.3% active | AID 894, 2007; active = well fitted inhibition curve with a large enough effect, not every such curve was filed as active; inconclusive = small, poorly fitted or top-dose-only effect, or another doubt; inactive = no such curve, though single readings can be large or run the other way; note: potency is the fitted concentration of half-maximal effect; % is set by controls: 0 for no effect and ±100 for the full control effect
Target sequence (P15428 whole entry, looked up): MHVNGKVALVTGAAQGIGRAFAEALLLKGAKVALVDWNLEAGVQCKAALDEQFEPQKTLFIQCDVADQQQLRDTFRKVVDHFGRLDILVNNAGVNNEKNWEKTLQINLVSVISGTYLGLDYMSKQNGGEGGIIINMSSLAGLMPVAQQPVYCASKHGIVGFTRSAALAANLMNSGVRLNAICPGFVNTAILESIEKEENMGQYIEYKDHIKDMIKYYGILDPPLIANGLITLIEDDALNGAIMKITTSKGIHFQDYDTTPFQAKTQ
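NADH formation kinetics: reaction with 30 uM PGE2 and 1 mM NAD+ (final), 20 nM enzyme, Tris-HCl pH 8 with Tween 20, after 15 min compound preincubation at room temperature. Fluorescence change, last versus first of five reads.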
HTT cytoprotect: qHTS Multiplex Assay to Identify Dual Action Probes in a Cell Model of Huntington: Cytoprotection (ATP). PC12 HTT-Q103 induced, cytoprotection, ATP luminescence, 40 h. Potency, µM (doses to about 56.4 µM), for inactives: cytoprotection (ATP increase), hits mostly activators. 230,000 tested, 0.14% active. AID 1471, 2008; note: potency is the fitted concentration of half-maximal effect; % of control where 0% means no effect; nearly all actives have a fitted effect of over 45% in size
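Compounds added alongside 100 nM tebufenozide, which induces toxic Q103 huntingtin exon 1-GFP in stable PC12 cells; surviving cells quantified by luminescent ATP measurement. Medium: phenol red-free DMEM, 5% equine and 5% calf serum.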
HTT aggregate: qHTS Multiplex Assay to Identify Dual Action Probes in a Cell Model of Huntington: Aggregate Formation (GFP) | PC12 HttQ103-GFP aggregates, Acumen cytometry, 40 h | 220,000 tested, 1.1% active | AID 1688, 2009 | Potency, µM (titrated, usually from 46.1 µM), without a hit: top-dose activity change, negative = inhibition, usual class: inhibitors; note: potency is the fitted concentration of half-maximal effect; % is set by controls: 0 for no effect and ±100 for the full control effect; nearly all actives have a fitted effect of over 60% in size
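Steps: seed 1500 PC12 HTTQ103-GFP cells/well; add tebufenozide, 100 nM final; add compound titration; add ATPLite reagent; quantify GFP aggregates by laser scanning cytometry.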
PNC assembly inh: High Content Assay for Compounds that inhibit the Assembly of the Perinucleolar Compartment | 140,000 tested, 3.1% active | activity change (PNC), negative = inhibition, % at 10 µM | PC3M PTB-GFP, PNC prevalence imaging, 16 h; hits give low values;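 active = readout at or below -70, meaning at least 70% loss of cells showing the perinucleolar compartment, a nuclear body marking cancer cells; inconclusive = readout between -30 and a set limit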;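 note: plate controls were DMSO wells for no effect and camptothecin positive control wells for full effect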
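PC3M cells stably expressing PTB-GFP, 750–1000 cells/well, treated 16 h at 37 °C with compound (23 nl of library stock), in duplicate. After paraformaldehyde fixation and Hoechst stain, imaged at 20x; PNC prevalence scored by image analysis.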
ALDH1A1 inh: qHTS Assay for Inhibitors of Aldehyde Dehydrogenase 1 (ALDH1A1) | Purified ALDH1A1, NADH fluorescence, propionaldehyde substrate | 220,000 tested, 7.3% active | Potency, µM (titrated, usually from 75.3 µM), for the others: at the top dose activity, negative = inhibition, hits mostly inhibitors | Aldehyde dehydrogenase 1A1 (Homo sapiens), P00352; active = well fitted inhibition curve with a large enough effect, not every such curve was filed as active; inconclusive = small, poorly fitted or top-dose-only effect, or another doubt; inactive = no such curve, though single readings can be large or run the other way;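 note: potency is the fitted concentration of half-maximal effect; plate controls were no enzyme wells and a reference inhibitor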
GoLoco inh red: qHTS Assay for Inhibitors of RGS12 GoLoco Motif Activity (Red Fluorophore). Guanine nucleotide-binding protein G(i) subunit alpha-1 (Homo sapiens), P63096. 230,000 tested, 0.44% active. AID 880, 2007. Gai1:RGS12 GoLoco peptide FP, rhodamine, 10 min. Potency, µM (highest dose often 61.6 µM), without a hit: at the highest dose activity, negative = inhibition, usual class: inhibitors; active = well fitted inhibition curve with a large enough effect, not every such curve was filed as active; inactive = no such curve, though single readings can be large or run the other way; note: potency is the fitted concentration of half-maximal effect; % is set by controls: 0 for no effect and ±100 for the full control effect; nearly all actives have a fitted effect of over 30% in size
Target sequence (P63096 whole entry, looked up): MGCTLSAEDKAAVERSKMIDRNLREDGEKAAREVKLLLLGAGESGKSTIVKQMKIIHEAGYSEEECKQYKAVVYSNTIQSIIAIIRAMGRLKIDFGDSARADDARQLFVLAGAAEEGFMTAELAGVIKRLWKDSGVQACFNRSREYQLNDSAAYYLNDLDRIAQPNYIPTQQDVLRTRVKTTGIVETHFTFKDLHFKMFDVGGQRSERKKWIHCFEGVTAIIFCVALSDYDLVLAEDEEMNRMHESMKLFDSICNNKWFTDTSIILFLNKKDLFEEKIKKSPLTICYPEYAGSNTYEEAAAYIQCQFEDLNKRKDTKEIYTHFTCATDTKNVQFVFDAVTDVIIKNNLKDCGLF
Numbers without * were called inactive; [ ] = dose if it differs, or a comment. Unless noted, calls come from the whole dose curve; as a rule, active = well fitted curve in the direction sought with a large enough effect; inconclusive = small, poorly fitted or top-dose-only effect, or another doubt; inactive = no such curve, though single readings can be large; an effect the other way counts as inactive or inconclusive.

Screening O=C1NC(=S)SC1=C1CCCCCC1 returned HPGD inh 11µM*, HTT cytoprotect -28%[0.074 µM], HTT aggregate -28%, PNC assembly inh 9, ALDH1A1 inh 7.1µM* and GoLoco inh red 115%.
Screening COC(=O)c1cn(C)c2ccc(S(=O)(=O)N3CCOCC3)cc2c1=O returned HTT aggregate 17%, ALDH1A1 inh 15% and GoLoco inh red 7%.
`COc1ccccc1NS(=O)(=O)c1cccc(C(=O)NN=C2CCCCCC2)c1` gave HPGD inh -17%, HTT cytoprotect 8%[10 µM], HTT aggregate -10%, PNC assembly inh 2, ALDH1A1 inh 13µM* and GoLoco inh red 19%.
`CC(C)(C)c1ccc(C(=O)Nc2ccccc2NC(=O)c2ccco2)cc1` gave HPGD inh -10%, HTT cytoprotect 8%[1.9 µM], HTT aggregate -20%, PNC assembly inh 56, ALDH1A1 inh -7% and GoLoco inh red 4%.
For COC(=O)C1=C(C)NC(=O)/C1=C\c1cc(C)n(-c2ccccc2F)c1C the results were HTT cytoprotect -11%[10 µM], HTT aggregate inconclusive, ALDH1A1 inh 16µM* and GoLoco inh red 19%.
Screening COc1cc(-c2cc(=O)c3ccccc3o2)ccc1O returned HPGD inh 35µM*, HTT cytoprotect -24%[1.9 µM], HTT aggregate 7%, ALDH1A1 inh -4% and GoLoco inh red 3%.
For CN1C(=O)CC(C(=O)O)SC1=Nc1cc(Cl)c(O)c(Cl)c1 (configuration not stated) the results were HPGD inh -17%, HTT cytoprotect 10%, HTT aggregate 7%, PNC assembly inh -5, ALDH1A1 inh 9% and GoLoco inh red -27%.
CN(C)c1ccc(S(=O)(=O)NCC(=O)OCC(=O)Nc2cccc(Cl)c2)cc1[N+](=O)[O-] was read as HPGD inh 3%, HTT cytoprotect -6%[10 µM], HTT aggregate 15%, PNC assembly inh 42, ALDH1A1 inh 7.9µM* and GoLoco inh red 0%.
O=C1C2C3C=CC([C@@H]2C(=O)N1C1CC1)[C@H]1C(=O)N(C2CC2)C(=O)C31 (some centres not stated) was read as HPGD inh -6%, HTT cytoprotect 6%, HTT aggregate 14%, PNC assembly inh 92, ALDH1A1 inh inconclusive and GoLoco inh red 28%.
Screening C/C(=C\COc1cc(=O)[nH]c2ccccc12)CC[C@@H](O)C(C)(C)O returned HTT cytoprotect -10%.
For CCn1ccnc1CN(C)Cc1nc(CCC(C)C)no1 the results were HTT cytoprotect 10%[10 µM], HTT aggregate 11%[9.22 µM], ALDH1A1 inh 3% and GoLoco inh red 7%.
`COc1ccc(NC(=O)C/C(C)=N/NC(=O)C(=O)Nc2cccc(Cl)c2C)c(OC)c1` gave HTT cytoprotect -31%, HTT aggregate inconclusive, ALDH1A1 inh 1.3µM* and GoLoco inh red 8%.
For CC1=C(n2nnc([N+](=O)[O-])n2)C(c2cccnc2)C(C#N)=C(N)O1 (configuration not stated) the results were HPGD inh -8%, HTT aggregate -20%, PNC assembly inh 19, ALDH1A1 inh 1.1µM* and GoLoco inh red 2%.
`Oc1ccc(-c2csc(-c3cccnc3)n2)cc1O` gave HTT cytoprotect -29%[10 µM], HTT aggregate -31%[9.22 µM] and GoLoco inh red -4%.
Screening Cc1ccccc1CSCCC(=O)NCCC1=CCCCC1 returned HPGD inh 13µM*, HTT cytoprotect 8%[10 µM], HTT aggregate 6%, PNC assembly inh 41, ALDH1A1 inh -37% and GoLoco inh red -8%.
CCOC(=O)C1CN(S(C)(=O)=O)c2cc(CC(=O)OC)ccc2O1 (configuration not stated) was read as HTT aggregate 20%, ALDH1A1 inh -4% and GoLoco inh red -2%.
For Oc1cc2c(c(Cl)c1O)CCNC[C@H]2c1ccccc1 the results were HPGD inh -18%, HTT cytoprotect 5%, ALDH1A1 inh 5% and GoLoco inh red -20%.
Screening COc1cccc(C(=O)Nc2c(F)cccc2F)c1 returned HTT cytoprotect 14%[10 µM], HTT aggregate -15%[9.22 µM], ALDH1A1 inh 1% and GoLoco inh red 2%.
CCOC(=O)/C=C1\NC(C)(C)Cc2cc(OC)c(O)cc21 was read as HPGD inh 35µM*, HTT cytoprotect -31%, HTT aggregate 26%, PNC assembly inh inconclusive, ALDH1A1 inh 11µM* and GoLoco inh red 9%.
`O=C(c1cc(-c2cccs2)on1)N1CCc2ccccc2C1` gave HPGD inh 13µM*, HTT cytoprotect 26%[10 µM], HTT aggregate 9%, PNC assembly inh 179, ALDH1A1 inh -4% and GoLoco inh red -4%.
For COc1ccc(N2CC(O)=C(c3nc(C)cs3)C2=N)cc1 the results were HPGD inh -12%, HTT cytoprotect -18%[10 µM], HTT aggregate 6%, PNC assembly inh 3, ALDH1A1 inh 20µM* and GoLoco inh red 64%.
CCOCC(=O)O was read as HPGD inh -3%, HTT cytoprotect -15%, ALDH1A1 inh 9% and GoLoco inh red 3%.
For CC#N the results were HPGD inh -9%, HTT cytoprotect -3%, ALDH1A1 inh -1% and GoLoco inh red -1%.
For Cc1ccc(/C=N/Nc2ccc3ccccc3n2)o1 the results were HTT cytoprotect -164%, HTT aggregate 13µM*, ALDH1A1 inh inconclusive and GoLoco inh red -9%.
`CC(=O)OC[C@@H]1O[C@@H](O/N=C2/C[C@@H](O)[C@@H](O)[C@@H]3[C@@H]4C(=O)N(Cc5ccc6c(c5)OCO6)C(=O)[C@H]4CC[C@H]23)[C@H](OC(C)=O)[C@H](OC(C)=O)[C@@H]1OC(C)=O` gave HTT cytoprotect -5%[10 µM] and ALDH1A1 inh 7%[13.5 µM].

Screens from PubChem BioAssay.
